Measurements taken from PubChem BioAssay.
Activity calls are given as the source filed them.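 Rule for the calls, unless noted: active = inhibition of the reporter signal at or above 50%; inactive = inhibition below 50%.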

Tests used:
[1] = inhibitors of TNFa-induced NFkB p65 translocation, primary screen, imaging, HUVEC, MLSMR starter and 10KST1 sets (AID 438;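 active = inhibition above 20% together with a positive visual image hit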;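 note: compound added about 3h40 before a 20 min TNFalpha stimulation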;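 for inhibition: signal is the nuclear over cytoplasmic p65 intensity ratio per well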); conditions: HUVEC TNFa-induced p65 nuclear translocation; cell count: measured here: nuclei count (cytotoxicity indicator), at 2.08 µM; inhibition: at 2 µM, stronger effect = higher value, 0% TNFa-plus-vehicle, 100% no-TNFa wells
[2] = reduction of polyQ htt aggregates in cells – imaging, exon1htt(103Q)mCFP cells, high-content imaging, primary screen (AID 483;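 active = visual image review flags a hit and inhibition of aggregation exceeds 20%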;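 note: compound exposure lasted 3 days before fixation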;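 for nuclei count: percent of the per-plate median nuclei count of sample wells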); conditions: exon1htt(103Q)mCFP cell line, aggregate imaging, at 2 µM; inhibition of aggregation: stronger effect = higher value; nuclei count: measured here: cell count, toxicity
[3] = endothelial E-selectin expression blockers – imaging, HUVEC, immunofluorescence, MLSMR starter and 10KST1 sets, primary screen (AID 487;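 active = visually confirmed hit in the image check and inhibition above 20%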;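 for inhibition: signal is fraction of cell area covered by stained E-selectin grains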;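 for nuclei count: 100% = median nuclei count of all wells on the same plate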); conditions: HUVEC TNFalpha-induced E-selectin immunofluorescence imaging, at 2 µM; inhibition: stronger effect = higher value; nuclei count: measured here: cell number, toxicity
[4] = molecular target: Voltage-gated potassium channel subunit beta-2 (Rattus norvegicus) (UniProt P62483); assay: inhibitors of rat Kvbeta2 reductase activity – biochemical, NADPH fluorescence, primary screen (AID 622;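 active = fluorescence slope higher than the sample average by over 3 SD, cut at about -0.22 in these data, passing the limit was not always enough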;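 note: slope of raw intensity against log time taken from 70 to 1610 s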); conditions: recombinant KvBeta, 4-cyanobenzaldehyde reduction, at 10 µM, stronger effect = higher value
[5] = molecular target: Voltage-gated potassium channel subunit beta-2 (Rattus norvegicus) (UniProt P62483); assay: enhancers of rat Kvbeta2 NADPH turnover – biochemical, NADPH fluorescence, primary screen (AID 623;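 active = NADPH fluorescence slope more negative than the mean of all samples by about 3 SD, 99.7% confidence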;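 note: fluorescence intensity change per second fitted from 20 to 320 s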); conditions: Recombinant KvBeta, NADPH fluorescence decrease slope, 10 min; at 10 µM; stronger effect = lower value
[6] = molecular target: Alpha-2C adrenergic receptor (Homo sapiens) (UniProt P18825); assay: compounds altering alpha2C-coupled GIRK flux – cell-based, HEK293 alpha2C/GIRK1/2, thallium flux, primary screen (AID 624;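 active = fluorescence slope after compound addition differing from the mean of all screened samples at 99.7% confidence, in either direction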;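 note: slope of fluorescence ratio to pre-addition baseline per second over 15 to 24 s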); conditions: thallium flux BTC fluorescence, at 10 µM, actives lie on both sides
[7] = blockers of RIG-like receptor reporter activation – cell-based, Sendai virus stimulus, luciferase, 10K MLSCN set, TLR/RLR signaling modifier project, primary screen (AID 602276;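 active = inhibition at or above 50% at 10 µM; inactive = inhibition below 50%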;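 note: firefly luciferase from ISG56 promoter only with Renilla not read in this screen; 0% = Sendai virus plus DMSO and 100% = medium plus DMSO without virus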); conditions: HEK293 RL24 IRF3 luciferase reporter, at 10 µM, stronger effect = higher value
[8] = TLR3 IRF3 reporter activation blockers – cell-based, poly I:C stimulus, luciferase, 10K MLSCN set, primary screen (AID 602277); conditions: HEK293-TLR3 RL24 IRF3 luciferase reporter, at 10 µM, stronger effect = higher value

Chain of Voltage-gated potassium channel subunit beta-2 (Rattus norvegicus) (P62483 whole entry, looked up): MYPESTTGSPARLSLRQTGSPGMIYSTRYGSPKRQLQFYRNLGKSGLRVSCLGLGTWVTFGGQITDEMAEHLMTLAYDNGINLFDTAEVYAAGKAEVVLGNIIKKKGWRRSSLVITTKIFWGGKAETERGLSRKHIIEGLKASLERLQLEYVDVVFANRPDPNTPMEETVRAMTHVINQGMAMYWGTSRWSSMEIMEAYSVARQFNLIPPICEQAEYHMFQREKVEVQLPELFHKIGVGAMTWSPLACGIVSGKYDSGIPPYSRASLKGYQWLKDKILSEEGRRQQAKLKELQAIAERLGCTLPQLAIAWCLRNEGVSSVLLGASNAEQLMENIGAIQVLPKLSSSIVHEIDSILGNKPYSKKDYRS
Chain of Alpha-2C adrenergic receptor (Homo sapiens) (P18825 whole entry, looked up): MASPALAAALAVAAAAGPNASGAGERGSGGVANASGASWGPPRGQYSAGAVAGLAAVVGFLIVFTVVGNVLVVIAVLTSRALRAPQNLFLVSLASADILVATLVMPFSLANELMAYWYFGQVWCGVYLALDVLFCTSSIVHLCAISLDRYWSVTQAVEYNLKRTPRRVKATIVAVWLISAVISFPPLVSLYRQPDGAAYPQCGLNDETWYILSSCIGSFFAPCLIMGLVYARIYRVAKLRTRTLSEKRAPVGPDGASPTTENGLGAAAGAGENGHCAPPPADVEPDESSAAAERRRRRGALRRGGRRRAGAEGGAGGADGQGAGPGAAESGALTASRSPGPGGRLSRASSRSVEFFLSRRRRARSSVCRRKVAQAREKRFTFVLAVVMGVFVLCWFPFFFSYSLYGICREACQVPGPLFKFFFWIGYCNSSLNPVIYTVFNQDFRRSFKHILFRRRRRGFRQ

| Compound | cell count [1] | inhibition [1] | inhibition of aggregation [2] | nuclei count [2] | inhibition [3] | nuclei count [3] | fluorescence slope [4] | NADPH fluorescence slope [5] | slope [6] | inhibition [7] | inhibition [8] |
| --- | --- | --- | --- | --- | --- | --- | --- | --- | --- | --- | --- |
| O=C(CCCc1cccs1)Nc1nc2c(s1)CCCC2 | 613 | 9.3% (inactive) | -20.4% (inactive) | 102% | -164% (inactive) | 150% | -0.461 (inactive) | -2.9e-05 (inactive) | 0.00629 (inactive) | -29.3% (inactive) | -48.8% (inactive) |
| CCOC(=O)C(NC(C)=O)(Nc1ccc(S(=O)(=O)Nc2nccs2)cc1)C(F)(F)F (centres undefined) | 523 | -1% (inactive) | 27% (inactive) | 93.8% | 4.2% (inactive) | 95.9% | -0.645 (inactive) | 1.5e-06 (inactive) | 0.00657 (inactive) | 14.8% (inactive) | 30.2% (inactive) |
| O=c1oc2c3c4c(cc2s1)CCCN4CCC3 | 441 | 7.4% (inactive) | -6.4% (inactive) | 100% | -17.7% (inactive) | 119% | -0.463 (inactive) | -6e-05 (inactive) | 0.00368 (inactive) | 7.3% (inactive) | 31.7% (inactive) |
| O=c1c2cc(N3CCOCC3)ccc2[nH]c(=S)n1CCCN1CCCC1 | 739 | 3% (inactive) | 6.2% (inactive) | 105% | -35% (inactive) | 106% | -0.0484 (active) | -1.6e-06 (inactive) | 0.00568 (inactive) | 3.61% (inactive) | 32.7% (inactive) |
| CCN1C(=O)c2ccccc2S(=O)c2ccc(C(=O)NC3CC3)cc21 (centres undefined) | 533 | 0.6% (inactive) | 20.1% (inactive) | 74.1% | 6.3% (inactive) | 104% | -0.505 (inactive) | -2.6e-05 (inactive) | 0.0077 (inactive) | 17.3% (inactive) | 24% (inactive) |
| CCCCCn1c(CN2CCN(C)CC2)nc2c1c(=O)n(C)c(=O)n2C | 521 | -1.4% (inactive) | -17.1% (inactive) | 95.8% | 0.3% (inactive) | 93.2% | -0.571 (inactive) | -3e-06 (inactive) | 0.00637 (inactive) | 1.18% (inactive) | 43.6% (inactive) |
| CCCN(CCC)CCNC(=O)c1cc2c(=O)n(C)c3ccccc3c2n1C | 627 | 0% (inactive) | -18.3% (inactive) | 109% | -57.7% (inactive) | 112% | -0.456 (inactive) | -7.5e-05 (inactive) | 0.00528 (inactive) | 27.9% (inactive) | 68.2% (active) |
| O=C(O)c1ccccc1S(=O)(=O)NCC(O)COc1ccc(Br)cc1 (centres undefined) | 435 | 3.5% (inactive) | -17% (inactive) | 106% | 31.4% (inactive) | 81.4% | -0.39 (inactive) | 2.1e-05 (inactive) | 0.00443 (inactive) | 10.6% (inactive) | 14.4% (inactive) |
| CCOc1cc(-c2nc(-c3ccc(C)nc3OCC)no2)cc(OCC)c1OCC | 612 | 0% (inactive) | 32.3% (inactive) | 79.5% | -56.3% (inactive) | 117% | -0.601 (inactive) | -1.4e-05 (inactive) | 0.00309 (inactive) | -10.9% (inactive) | -40.1% (inactive) |
| Cc1ccc(S(=O)(=O)N2CCN(CCO)CC2)cc1-c1nnc2c3ccccc3c(C)nn12 | 357 | -0.4% (inactive) | -26.9% (inactive) | 102% | 8.6% (inactive) | 81% | -0.609 (inactive) | -1.7e-05 (inactive) | 0.00417 (inactive) | 3.73% (inactive) | 9.83% (inactive) |
| COc1ccc(OC)c(-c2cc(C(=O)NCc3cccs3)no2)c1 | 248 | 1.3% (inactive) | 29.5% (inactive) | 101% | -23.8% (inactive) | 124% | -0.487 (inactive) | -5.5e-06 (inactive) | 0.00616 (inactive) | 3.16% (inactive) | 32% (inactive) |
| COCCCN(Cc1ccccn1)S(=O)(=O)Cc1ccccc1 | 510 | -9.9% (inactive) | 4.7% (inactive) | 97.4% | 10% (inactive) | 102% | -0.517 (inactive) | 8e-06 (inactive) | 0.00578 (inactive) | 3.22% (inactive) | 15.9% (inactive) |
| CN(C)c1oc(-c2ccccc2F)nc1C#N | 576 | 5.5% (inactive) | 10.1% (inactive) | 104% | -56.7% (inactive) | 111% | -0.355 (inactive) | -1.3e-05 (inactive) | 0.00727 (inactive) | -3.37% (inactive) | -12.5% (inactive) |
| O=C(NCc1cccnc1)C1CCCN(S(=O)(=O)c2ccc(Cl)cc2)C1 (centres undefined) | 638 | -48% (inactive) | -4.5% (inactive) | 98% | -19.2% (inactive) | 104% | -0.601 (inactive) | -4.7e-05 (inactive) | 0.00732 (inactive) | -7.82% (inactive) | -2.22% (inactive) |
